Assay outcomes as filed in PubChem BioAssay.
The list is not random: actives were taken first. Their share in the collection is about 10%.
BAZ2B inh: blocks human BAZ2B. AlphaScreen BAZ2B-H3K14Ac peptide displacement. Q9UIF8. hit rate 4.4% among 360,000. Potency, µM (series often up to 114 µM), for the others: at the highest dose activity change, negative = inhibition, usual class: inhibitors; also: % is scaled to controls: 0 for no effect and ±100 for the full control effect; nearly all actives have a fitted effect of over 60% in size
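Multi-concentration screen (max 110 uM) measuring displacement of acetylated histone H3 peptide from BAZ2B by AlphaScreen, using 50 nM protein, 50 nM peptide and 10 ug/mL streptavidin donor plus Ni-chelate acceptor beads.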
G9a block: G9a (human) methyltransferase inhibition. hit rate 8.8% among 350,000. Potency, µM (series often up to 102 µM), without a hit: top-dose activity, negative = inhibition, usual class: inhibitors. Q96KQ7. G9a H3K9 monomethylation, AlphaScreen, 2 h; also: % is scaled to controls: 0 for no effect and ±100 for the full control effect; nearly all actives have a fitted effect of over 75% in size
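Enzyme 20 nM + cpd, 15 min RT; add b-H3K9 pep 500 nM / SAM 20 uM; 2 h RT; anti-H3K9me1 Ab 0.5 ug/mL + SA donor / anti-rabbit acceptor beads 20 ug/mL each, 10 min; AlphaScreen read.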
GLS inhibitor: blocks human kidney-isoform glutaminase activity. O94925. GLS enzymatic activity, qHTS titration. Potency, µM (top dose mostly 45.5 µM), inactives show at the highest dose activity change, negative = inhibition, actives largely listed as inhibitors. hit rate 0.21% among 410,000; also: % is scaled to controls: 0 for no effect and ±100 for the full control effect
Target sequence (O94925 whole entry, looked up, canonical isoform): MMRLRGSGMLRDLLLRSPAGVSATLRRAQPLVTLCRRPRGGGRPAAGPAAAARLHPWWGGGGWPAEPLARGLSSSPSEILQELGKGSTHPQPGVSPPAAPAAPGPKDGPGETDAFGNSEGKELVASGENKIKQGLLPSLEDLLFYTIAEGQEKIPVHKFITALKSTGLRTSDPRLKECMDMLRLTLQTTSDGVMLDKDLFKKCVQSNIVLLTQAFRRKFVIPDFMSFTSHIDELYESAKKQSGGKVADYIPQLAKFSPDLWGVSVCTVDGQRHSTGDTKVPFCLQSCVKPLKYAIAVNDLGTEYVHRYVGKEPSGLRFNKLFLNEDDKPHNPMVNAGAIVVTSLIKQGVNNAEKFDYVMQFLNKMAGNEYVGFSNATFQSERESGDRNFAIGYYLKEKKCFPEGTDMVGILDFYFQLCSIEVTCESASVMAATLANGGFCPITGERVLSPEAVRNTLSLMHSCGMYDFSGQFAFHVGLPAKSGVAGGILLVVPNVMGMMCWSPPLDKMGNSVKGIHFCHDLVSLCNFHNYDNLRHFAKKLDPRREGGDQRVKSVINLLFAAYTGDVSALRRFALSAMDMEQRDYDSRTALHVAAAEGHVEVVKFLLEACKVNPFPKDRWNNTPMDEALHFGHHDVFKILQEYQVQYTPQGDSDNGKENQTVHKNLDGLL
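Assay buffer: 45 mM KH2PO4 pH 8.2, 0.02% Tween-20. hKGA acts on L-glutamine (1 mM solution added); product glutamate is reported by an oxidase/peroxidase Amplex Red coupling, with fluorescence taken at baseline and 30 min.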
JMJD2A Tudor inh: blocks the human JMJD2A Tudor domain; O75164; AlphaScreen JMJD2A-Tudor / H3K4me3 peptide binding; Potency, µM (titrated, usually from 114 µM), for the others: top-dose activity change, negative = inhibition, actives largely listed as inhibitors; hit rate 4.4% among 390,000; also: % is scaled to controls: 0 for no effect and ±100 for the full control effect; nearly all actives have a fitted effect of over 50% in size
HP1b binding inh: inhibitors of HP1-beta chromodomain binding to methylated histone tails | AlphaScreen HP1-beta / biotin-H3K9me3 peptide binding | hit rate 0.56% among 390,000 | P83916 | Potency, µM (titrated, usually from 114 µM), inactives show at the highest dose activity change, negative = inhibition, hits mostly inhibitors | AID 540317; also: nearly all actives have a fitted effect of over 70% in size
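Compound inhibition of the preformed complex between 50 nM HP1-beta and 50 nM biotinylated H3K9me3 peptide was read by AlphaScreen. Buffer was PBS pH 7.4 with 0.01% Tween-20. Incubations ran 30 min at room temperature, with 10 ug/mL donor/acceptor beads.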
The depositor's hits bear a star; ! = not confirmed by another sample; [ ] = remark or other dose. Calls follow the shape of the dose curve; as a rule, active = well fitted curve in the direction sought with a large enough effect; inconclusive = small, poorly fitted or top-dose-only effect, or another doubt; inactive = no such curve, though single readings can be large; an effect the other way counts as inactive or inconclusive. Potency is read from the fitted curve at half-maximal effect.

For COc1ccc(CCNCc2c(OC)ccc3ccccc23)cc1 the results were BAZ2B inh 35.5µM*, G9a block 14.1µM*, GLS inhibitor -0.5%, JMJD2A Tudor inh 22.4µM* and HP1b binding inh inconclusive.
`CC1CCN(S(=O)(=O)c2ccc(NN=C(C#N)C#N)cc2)CC1` gave BAZ2B inh 44.7µM* and G9a block inconclusive.
Screening Cc1cccc(-c2nc(CN3C(=O)CN=C(c4ccccc4)c4ccccc43)c(C)o2)c1 returned BAZ2B inh 22.4µM*, G9a block inconclusive, GLS inhibitor 18.3%, JMJD2A Tudor inh inconclusive and HP1b binding inh -21.0%.
Cc1cc(N2CCCC2)ccc1C=C(C#N)C#N was read as BAZ2B inh -18.9%, G9a block 17.6%[59 µM], GLS inhibitor -5.9%, JMJD2A Tudor inh -2.8% and HP1b binding inh 40.0%.
Screening Cc1cccc(OCC(=O)N2CCN(Cc3cccnc3)CC2)c1 returned BAZ2B inh inconclusive, G9a block -0.3%, GLS inhibitor 7.3%, JMJD2A Tudor inh 2.82µM* and HP1b binding inh inconclusive.
For Nc1c(Cl)c(Cl)c(Cl)c(Cl)c1Cl the results were GLS inhibitor 0.5%[99.4 µM].
For Cc1nc2cc(OC(=O)N(C)Cc3cccc(-c4ccncc4)c3)ccc2s1 the results were GLS inhibitor 5.3%.
For Cc1cccc(-n2c(O)c(/C=N/NC(=O)c3ccncc3)c(=O)[nH]c2=O)c1 the results were BAZ2B inh inconclusive, G9a block 37.2%[12.7 µM], GLS inhibitor -3.7%, JMJD2A Tudor inh 79.4µM* and HP1b binding inh 35.2%.
For C#CC1(O)CCC2C3CCC4=CC(=O)CCC4(C)C3CCC21C (centres undefined) the results were G9a block -39.2%[2.33 µM] and GLS inhibitor 0.9%.
For CCc1nn2c(=O)c(C)c(N3CCNCC3)nc2s1 the results were JMJD2A Tudor inh -2.7%.
O=S(c1ccccc1)c1ccccc1 was read as GLS inhibitor -19.4%, JMJD2A Tudor inh -4.8% and HP1b binding inh 42.1%.
For CC[C@H](CO)NC(=O)[C@H]1C=C2c3cccc4[nH]cc(c34)C[C@@H]2N(C)C1 the results were G9a block 7.94µM*.
For COc1ccc(C)cc1NC(=O)CN1CCN(CC(=O)Nc2ccccc2F)CC1 the results were BAZ2B inh -2.1%, G9a block 39.8µM*!, GLS inhibitor -0.4%, JMJD2A Tudor inh 9.1% and HP1b binding inh 52.3%.
Screening CCOC(=O)[C@]12Cc3cc(C)ccc3[C@H]1N(Cc1ccccc1)C(=O)c1cc(OC)ccc12 returned GLS inhibitor 17.4%.
`CSc1ccc(CN2CCN(Cc3ccccc3Cl)CC2)cc1` gave BAZ2B inh 17.8µM*, G9a block 4.47µM*, GLS inhibitor -1.2%, JMJD2A Tudor inh 5.01µM* and HP1b binding inh inconclusive.
Screening O=C(O)CSCC(=O)N(Cc1ccccc1)c1nc(-c2ccccc2)c(-c2ccccc2)s1 returned BAZ2B inh 50.1µM*, G9a block inconclusive, GLS inhibitor 9.7%, JMJD2A Tudor inh 56.2µM* and HP1b binding inh -22.0%.
`CC[C@@H](CO)NC(=O)[C@@H]1C=C2c3cccc4[nH]cc(c34)C[C@H]2N(C)C1` gave G9a block 14.1µM*, GLS inhibitor 4.3%, JMJD2A Tudor inh -27.3% and HP1b binding inh 5.8%.
`N#CC(C#N)=NNc1ccc(S(N)(=O)=O)cc1` gave BAZ2B inh inconclusive, G9a block -0.6%[12.7 µM], GLS inhibitor 56.2%, JMJD2A Tudor inh -19.1%[11.4 µM] and HP1b binding inh 35.5µM*.
`C[C@]12CC[C@H]3[C@@H](CCC4=CC(=O)CC[C@@H]43)[C@@H]1CC[C@@H]2O` gave G9a block -15.5%[59 µM], GLS inhibitor -12.2%, JMJD2A Tudor inh -6.2% and HP1b binding inh 53.7%.
`Cc1ccc(S(=O)(=O)NC(Cc2cnc[nH]2)C(=O)O)cc1` (centres undefined) gave BAZ2B inh -24.6%, G9a block inconclusive, GLS inhibitor 10.6%, JMJD2A Tudor inh 12.6µM* and HP1b binding inh 11.9%.
Screening O=C(c1cn(Cc2ccccc2F)c2ncccc12)C(F)(F)F returned BAZ2B inh 93.5%, G9a block 204.0%, GLS inhibitor -6.6%, JMJD2A Tudor inh 58.0% and HP1b binding inh 159.7%.
C=CCN1C(=O)NC(=O)/C(=C/c2ccc(OC)c(COc3ccc(NC(C)=O)cc3)c2)C1=O was read as BAZ2B inh -8.9%, GLS inhibitor -1.7%, JMJD2A Tudor inh -23.1% and HP1b binding inh 29.7%.
Screening O=C1OC(=O)C2C3CCC(O3)C12 (centres undefined) returned BAZ2B inh -4.5% and G9a block -1.8%[59 µM].
`CCN(CC)c1ccc(CNCCc2ccccc2F)cc1` gave BAZ2B inh inconclusive, G9a block 4.6%[12.7 µM], GLS inhibitor 0.0%, JMJD2A Tudor inh inconclusive and HP1b binding inh inconclusive.
For COc1ccc(CC(=O)N(CCN(C)C)CC2CCCN(Cc3ccccc3F)C2)cc1 (centres undefined) the results were BAZ2B inh 19.8%, GLS inhibitor 2.1%, JMJD2A Tudor inh -16.5% and HP1b binding inh 27.6%.
`CCN1C[C@@]2(COC)C3[C@@H](OC)C4[C@@H]1C3([C@@H]1C[C@]3(O)[C@H](OC(=O)c5ccccc5)[C@@H]1[C@]4(OC(C)=O)[C@@H](O)[C@@H]3OC)[C@H](OC)C[C@H]2O` gave G9a block 21.4%[59 µM].
Screening O=C(CN1CCOCC1)Nc1ccc(Br)cc1C(=O)c1ccccc1 returned BAZ2B inh 0.8%, G9a block -7.2%[59 µM], GLS inhibitor 0.1%, JMJD2A Tudor inh -10.5% and HP1b binding inh 7.8%.
CCC(C(N)=O)N1CCCC1=O (centres undefined) was read as G9a block 26.9%[59 µM] and GLS inhibitor -14.2%.
`C[C@@H]1O[C@@H](O[C@H]2C[C@@H](O)[C@]3(CO)[C@H]4[C@H](O)C[C@]5(C)[C@@H]([C@@H]6COC(=O)C6)CC[C@]5(O)[C@@H]4CC[C@]3(O)C2)[C@H](O)[C@H](O)[C@H]1O` gave G9a block 23.4%[12.7 µM].
For CCOC(=O)c1c(C)n(CCN2CCN(C)CC2)c2ccc(OC)cc12 the results were BAZ2B inh -33.8%, G9a block inconclusive, GLS inhibitor 14.1%, JMJD2A Tudor inh 17.8µM* and HP1b binding inh inconclusive.
